According to the supplement of paper PMC8728848:
Shown is part of a subset that was picked to be rich in the strongest signals.

How the values were obtained:
Experiment in all cases: glycan array binding signal (z-score within array); higher = stronger binding
Conditions in all cases: glycan notation: IUPAC condensed, linker removed
[1] = target: Fuc(a1-2)Gal(b1-4)GlcNAc(b1-3)Gal(b1-4)GlcNAc(b1-3)Gal(b1-4)GlcNAc
Outline: (§1)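 The binding signal is a Z-score computed within each array and averaged over linkers. Arrays of the same protein sequence at different concentrations or buffers were also averaged together. Data originate from 3228 arrays in the Consortium for Functional Glycomics database, kept only where the protein sequence was available.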

[2] = target: Fuc(a1-2)Gal(b1-4)[Fuc(a1-3)]GlcNAc(b1-2)Man(a1-6)[Fuc(a1-2)Gal(b1-4)[Fuc(a1-3)]GlcNAc(b1-2)Man(a1-3)]Man(b1-4)GlcNAc(b1-4)[Fuc(a1-6)]GlcNAc
Outline: as §1

[3] = target: Fuc(a1-2)Gal6S(b1-3)GlcNAc6S
Outline: as §1

[4] = target: Fuc(a1-2)Gal6S(b1-4)Glc6S
Outline: as §1

[5] = target: Fuc(a1-2)[Gal(a1-3)]Gal(b1-4)[Fuc(a1-3)]Glc
Outline: as §1

[6] = target: Fuc(a1-3)[Gal(b1-4)]GlcNAc(b1-2)Man(a1-3)[Fuc(a1-3)[Gal(b1-4)]GlcNAc(b1-2)Man(a1-6)]Man(b1-4)GlcNAc(b1-4)[Fuc(a1-6)]GlcNAc
Outline: as §1

[7] = target: Fuc(a1-3)[GalNAc(b1-4)]GlcNAc
Outline: as §1

[8] = target: Gal(a1-3)Gal(b1-3)GlcNAc(b1-2)Man(a1-3)[Gal(a1-3)Gal(b1-3)GlcNAc(b1-2)Man(a1-6)]Man(b1-4)GlcNAc(b1-4)GlcNAc
Outline: as §1

[9] = target: Gal(a1-3)Gal(b1-3)GlcNAc(b1-3)GalNAc
Outline: as §1

[10] = target: Gal(a1-3)Gal(b1-4)GlcNAc(b1-3)GalNAc
Outline: as §1

[11] = target: Gal(a1-4)Gal(b1-3)GlcNAc(b1-2)Man(a1-3)[Gal(a1-4)Gal(b1-3)GlcNAc(b1-2)Man(a1-6)]Man(b1-4)GlcNAc(b1-4)GlcNAc
Outline: as §1

[12] = target: Gal(a1-4)Gal(b1-4)GlcNAc(b1-2)Man(a1-3)[Gal(a1-4)Gal(b1-4)GlcNAc(b1-2)Man(a1-6)]Man(b1-4)GlcNAc(b1-4)GlcNAc
Outline: as §1

[13] = target: Gal(b1-3)GlcNAc(b1-3)Gal(b1-4)GlcNAc
Outline: as §1

[14] = target: Gal(b1-3)GlcNAc(b1-3)Gal(b1-4)GlcNAc(b1-6)[Gal(b1-3)GlcNAc(b1-3)]Gal(b1-4)Glc
Outline: as §1

[15] = target: Gal(b1-3)GlcNAc(b1-3)GalNAc
Outline: as §1

[16] = target: Gal(b1-3)GlcNAc(b1-6)Gal(b1-4)GlcNAc
Outline: as §1

[17] = target: Gal(b1-4)GlcNAc(a1-6)Gal(b1-4)GlcNAc
Outline: as §1

[18] = target: Gal(b1-4)GlcNAc(b1-2)Man(a1-3)[Gal(b1-4)GlcNAc(b1-2)Man(a1-6)]Man(b1-4)GlcNAc(b1-4)[Fuc(a1-6)]GlcNAc
Outline: as §1

[19] = target: Gal(b1-4)GlcNAc(b1-2)Man(a1-6)Man(b1-4)GlcNAc(b1-4)GlcNAc
Outline: as §1

[20] = target: Gal(b1-4)GlcNAc(b1-3)Gal(b1-4)Glc
Outline: as §1

[21] = target: Gal(b1-4)GlcNAc(b1-6)Gal(b1-4)GlcNAc
Outline: as §1

[22] = target: GalNAc(b1-3)Gal(a1-4)Gal(b1-4)GlcNAc(b1-3)Gal(b1-4)Glc
Outline: as §1

[23] = target: GalNAc(b1-3)Gal(a1-6)Gal(b1-4)Glc
Outline: as §1

GlcA(b1-3)GlcNAc = target: GlcA(b1-3)GlcNAc
Outline: as §1

GlcA(b1-6)Gal = target: GlcA(b1-6)Gal
Outline: as §1

[24] = target: GlcNAc(a1-4)Gal(b1-4)GlcNAc(b1-3)Gal(b1-4)GlcNAc(b1-3)Gal(b1-4)GlcNAc
Outline: as §1

[25] = target: GlcNAc(a1-4)Gal(b1-4)GlcNAc(b1-3)Gal(b1-4)[Fuc(a1-3)]GlcNAc(b1-3)Gal(b1-4)[Fuc(a1-3)]GlcNAc
Outline: as §1

[26] = target: GlcNAc(b1-2)Man(a1-3)[GlcNAc(b1-2)Man(a1-6)]Man(b1-4)GlcNAc(b1-4)GlcNAc
Outline: as §1

[27] = target: GlcNAc(b1-2)[GlcNAc(b1-4)]Man(a1-3)[GlcNAc(b1-2)Man(a1-6)]Man(b1-4)GlcNAc(b1-4)GlcNAc
Outline: as §1

[28] = target: GlcNAc(b1-3)Gal(b1-4)GlcNAc
Outline: as §1

GlcNAc(b1-3)Man = target: GlcNAc(b1-3)Man
Outline: as §1

Man(a1-2)Man(a1-3)Man = target: Man(a1-2)Man(a1-3)Man
Outline: as §1

[29] = target: Man(a1-3)[Man(a1-6)]Man(a1-6)[Man(a1-2)Man(a1-3)]Man(b1-4)GlcNAc(b1-4)GlcNAc
Outline: as §1

[30] = target: Man(a1-3)[Man(a1-6)]Man(a1-6)[Man(a1-3)]Man
Outline: as §1

[31] = target: Man(a1-3)[Man(a1-6)]Man(b1-4)GlcNAc(b1-4)GlcNAc
Outline: as §1

[32] = target: Man(a1-3)[Man(a1-6)]Man(b1-4)GlcNAc(b1-4)[Fuc(a1-6)]GlcNAc
Outline: as §1

[33] = target: Neu5Ac(a2-3)Gal(b1-4)GlcNAc(b1-2)[Neu5Ac(a2-3)Gal(b1-4)GlcNAc(b1-6)]Man(a1-6)[Neu5Ac(a2-3)Gal(b1-4)GlcNAc(b1-2)Man(a1-3)]Man(b1-4)GlcNAc(b1-4)GlcNAc
Outline: as §1

[34] = target: Neu5Ac(a2-3)Gal(b1-4)GlcNAc(b1-3)Gal
Outline: as §1

[35] = target: Neu5Ac(a2-3)Gal(b1-4)GlcNAc6S
Outline: as §1

[36] = target: Neu5Ac(a2-6)Gal(b1-4)GlcNAc(b1-2)Man(a1-6)[GlcNAc(b1-2)Man(a1-3)]Man(b1-4)GlcNAc(b1-4)GlcNAc
Outline: as §1

[37] = target: Neu5Ac9Ac(a2-3)Gal(b1-3)GlcNAc
Outline: as §1

[38] = target: Neu5Gc(a2-3)Gal(b1-4)GlcNAc
Outline: as §1

[39] = target: Fuc(a1-2)[GalNAc(a1-4)]Gal(b1-4)GlcNAc
Outline: as §1

[40] = target: Fuc(a1-3)[Gal(b1-4)]GlcNAc(b1-4)Gal(b1-4)[Fuc(a1-3)]GlcNAc
Outline: as §1

[41] = target: Fuc(a1-3)[Gal3S(b1-4)]Glc6S
Outline: as §1

[42] = target: Fuc(a1-3)[Gal3S(b1-4)]GlcNAc6S
Outline: as §1

[43] = target: Gal(b1-4)GlcNAc(b1-3)GalNAc
Outline: as §1

[44] = target: Gal3S(b1-3)[Fuc(a1-4)]GlcNAc
Outline: as §1

[45] = target: GlcNAc(b1-3)[GlcNAc(b1-6)]GalNAc
Outline: as §1

GlcNAc(b1-6)GalNAc = target: GlcNAc(b1-6)GalNAc
Outline: as §1

Neu5Ac(a2-3)Gal = target: Neu5Ac(a2-3)Gal
Outline: as §1

[46] = target: Neu5Ac(a2-3)Gal(b1-3)[Fuc(a1-4)]GlcNAc
Outline: as §1

[47] = target: Neu5Ac(a2-3)Gal(b1-4)GlcNAc
Outline: as §1

[48] = target: Neu5Ac(a2-3)Gal(b1-4)GlcNAc(b1-3)Gal(b1-4)GlcNAc(b1-3)Gal(b1-4)GlcNAc
Outline: as §1

[49] = target: Neu5Ac(a2-3)Gal(b1-4)[Fuc(a1-3)]GlcNAc(b1-3)Gal(b1-4)[Fuc(a1-3)]GlcNAc(b1-3)Gal(b1-4)[Fuc(a1-3)]GlcNAc
Outline: as §1

[50] = target: Neu5Ac(a2-3)Gal(b1-4)[Fuc(a1-3)]GlcNAc6S
Outline: as §1

[51] = target: Neu5Gc(a2-3)Gal(b1-3)[Fuc(a1-4)]GlcNAc
Outline: as §1

B1: RVL (Remusatia vivipara), B5LYJ9 (protein)
chain: MAKLLLFLLPAILGLLVPRSAVALGTNYLLSGQTLDTEGHLKNGDFDLVMQDDCNLVLYNGNWQSNTANNGRDCKLTLTDYGELVIKNGDGSTVWKSGAQSVKGNYAAVVHPDGRLVVLGPSVFKIDPWVRGLNSLRFRNIPFTNNLLFSGQVLYGDGRLTAKNHQLVMQGDCNLVLYGGKYGWQSNTHGNGEHCFLRLNHKGELIIKDDDFKTIWSSRSSSKQGEYVLILQDDGFGVIYGPAIFETSSKRSIAAS
- glycan array binding signal (z-score) [1]: -0.272
- glycan array binding signal (z-score) [2]: 9.79
- glycan array binding signal (z-score) [3]: 0.483
- glycan array binding signal (z-score) [4]: -0.151
- glycan array binding signal (z-score) [5]: -0.32
- glycan array binding signal (z-score) [6]: 0.076
- glycan array binding signal (z-score) [7]: -0.292
- glycan array binding signal (z-score) [8]: 0.313
- glycan array binding signal (z-score) [9]: -0.166
- glycan array binding signal (z-score) [10]: -0.178
- glycan array binding signal (z-score) [11]: 1.75
- glycan array binding signal (z-score) [12]: 1.93
- glycan array binding signal (z-score) [13]: -0.252
- glycan array binding signal (z-score) [14]: -0.574
- glycan array binding signal (z-score) [15]: -0.055
- glycan array binding signal (z-score) [16]: 0.004
- glycan array binding signal (z-score) [17]: -0.142
- glycan array binding signal (z-score) [18]: 7.05
- glycan array binding signal (z-score) [19]: -0.136
- glycan array binding signal (z-score) [20]: -0.252
- glycan array binding signal (z-score) [21]: -0.216
- glycan array binding signal (z-score) [22]: -0.066
- glycan array binding signal (z-score) [23]: -0.17
- glycan array binding signal (z-score) (GlcA(b1-3)GlcNAc): -0.098
- glycan array binding signal (z-score) (GlcA(b1-6)Gal): -0.23
- glycan array binding signal (z-score) [24]: 0.124
- glycan array binding signal (z-score) [25]: 0.3
- glycan array binding signal (z-score) [26]: 0.913
- glycan array binding signal (z-score) [27]: 2.4
- glycan array binding signal (z-score) [28]: -0.145
- glycan array binding signal (z-score) (GlcNAc(b1-3)Man): -0.227
- glycan array binding signal (z-score) (Man(a1-2)Man(a1-3)Man): -0.197
- glycan array binding signal (z-score) [29]: 3.91
- glycan array binding signal (z-score) [30]: 0.224
- glycan array binding signal (z-score) [31]: 3.8
- glycan array binding signal (z-score) [32]: 6.15
- glycan array binding signal (z-score) [33]: 3.54
- glycan array binding signal (z-score) [34]: -0.103
- glycan array binding signal (z-score) [35]: -0.033
- glycan array binding signal (z-score) [36]: -0.207
- glycan array binding signal (z-score) [37]: -0.284
- glycan array binding signal (z-score) [38]: -0.111

B2: E-Selectin (Mus musculus), Q00690 (protein)
chain: MNASRFLSALVFVLLAGESTAWYYNASSELMTYDEASAYCQRDYTHLVAIQNKEEINYLNSNLKHSPSYYWIGIRKVNNVWIWVGTGKPLTEEAQNWAPGEPNNKQRNEDCVEIYIQRTKDSGMWNDERCNKKKLALCYTASCTNASCSGHGECIETINSYTCKCHPGFLGPNCEQAVTCKPQEHPDYGSLNCSHPFGPFSYNSSCSFGCKRGYLPSSMETTVRCTSSGEWSAPAPACHVVECEALTHPAHGIRKCSSNPGSYPWNTTCTFDCVEGYRRVGAQNLQCTSSGIWDNETPSCKAVTCDAIPQPQNGFVSCSHSTAGELAFKSSCNFTCEQSFTLQGPAQVECSAQGQWTPQIPVCKAVQCEALSAPQQGNMKCLPSASGPFQNGSSCEFSCEEGFELKGSRRLQCGPRGEWDSKKPTCSAVKCDDVPRPQNGVMECAHATTGEFTYKSSCAFQCNEGFSLHGSAQLECTSQGKWTQEVPSCQVVQCPSLDVPGKMNMSCSGTAVFGTVCEFTCPDDWTLNGSAVLTCGATGRWSGMPPTCEAPVSPTRPLVVALSAAGTSLLTSSSLLYLLMRYFRKKAKKFVPASSCQSLQSFENYHVPSYNV
- glycan array binding signal (z-score) [1]: -0.255
- glycan array binding signal (z-score) [39]: -0.301
- glycan array binding signal (z-score) [40]: 0.598
- glycan array binding signal (z-score) [41]: 5.1
- glycan array binding signal (z-score) [42]: 2.52
- glycan array binding signal (z-score) [43]: -0.338
- glycan array binding signal (z-score) [44]: 4.55
- glycan array binding signal (z-score) [45]: -0.279
- glycan array binding signal (z-score) (GlcNAc(b1-6)GalNAc): -0.272
- glycan array binding signal (z-score) [31]: -0.288
- glycan array binding signal (z-score) (Neu5Ac(a2-3)Gal): -0.277
- glycan array binding signal (z-score) [46]: 4.47
- glycan array binding signal (z-score) [47]: -0.333
- glycan array binding signal (z-score) [48]: -0.184
- glycan array binding signal (z-score) [49]: 3.13
- glycan array binding signal (z-score) [50]: 3.24
- glycan array binding signal (z-score) [51]: 4.57
